Measured values reported in PubChem BioAssay AID624417 (National Center for Advancing Translational Sciences (NCATS), 2012).
In all, about 410,000 compounds went through this assay and about 6,400 (1.6%) were called active. Entries that show only a call come without a potency. Another 20% or so got no clear call; they are omitted. This is one part of a sample in which actives are shown more often than they occur. The call rests on the fitted dose curve; in most records, active means well fitted inhibition curve with a large enough effect; inconclusive means small, poorly fitted or top-dose-only effect; inactive means no such curve, though single readings can be large or run the other way.

Target: Glucagon-like peptide 1 receptor (Homo sapiens) (UniProt P43220)
Assay: qHTS of GLP-1 Receptor Inverse Agonists (Inhibition Mode); further: nearly all actives have a fitted effect of over 55% in size
Details: HEK293 GLP-1R CRE-luciferase, luminescence, 24 h, GLP-1R form is constitutively active; series mostly up to 38.3 µM
Excerpt: The overall goal of this project was to develop a novel assay for discovering small molecule ligands for class B1 G protein-coupled receptors (GPCRs). Very few agonists (or inverse agonists in inhibition mode) with generally weak activity for this entire group of physiologically important receptors are known to date. To establish proof-of-principle that this critical bottleneck can be overcome with a suitable screening approach, our studies focused on the class B1 receptor for glucagon-like peptide-1 (GLP-1R), a potential therapeutic target for diabetes and neurodegenerative disease. The assay was developed using a cell-based functional readout. Toward this goal, stably transfected HEK293 cell clones were established that co-express (i) a cAMP-responsive luciferase reporter gene, and (ii) constitutively active GLP-1R that upon ligand interaction inhibit (inverse agonists) the luciferase activity. In addition, two control cell lines were developed: (i) one that express only the cAMP-responsive reporter gene to enable initial exclusion of GLP-1R independent effects of candidate probes; and (ii) one with the reported gene cloned with another constitutively active orphan receptor GPR119 to enable exclusion of GLP-1R independent inhibitor effects of candidate inverse agonists. To that end, this assay was optimized for 1536-well format and screened against the MLSMR. […] NIH Molecular Libraries Probe Production Network [MLPCN] NIH Chemical Genomics Center [NCGC] Grant: NS064851 PI Name: Martin Beinborn, Tufts Medical Center
Six ul of cell suspension (200 cells/uL in DMEM + 10% Nu serum + 1% pen-strep) is dispensed in a white solid 1536-well plate. The plates are incubated for 12 hours at 37 deg C at 5% CO2 followed by addition of 23 nL compounds. After 24 hr incubation at 37 deg C and 5% CO2, 3 uL of luciferase assay detection reagent is added. A luminescence read is obtained on the PerkinElmer Viewlux after 12 min incubation at room temperature.
Potency means the concentration at half of the fitted maximal effect.

Sequence of Glucagon-like peptide 1 receptor (Homo sapiens) (P43220 whole entry, looked up): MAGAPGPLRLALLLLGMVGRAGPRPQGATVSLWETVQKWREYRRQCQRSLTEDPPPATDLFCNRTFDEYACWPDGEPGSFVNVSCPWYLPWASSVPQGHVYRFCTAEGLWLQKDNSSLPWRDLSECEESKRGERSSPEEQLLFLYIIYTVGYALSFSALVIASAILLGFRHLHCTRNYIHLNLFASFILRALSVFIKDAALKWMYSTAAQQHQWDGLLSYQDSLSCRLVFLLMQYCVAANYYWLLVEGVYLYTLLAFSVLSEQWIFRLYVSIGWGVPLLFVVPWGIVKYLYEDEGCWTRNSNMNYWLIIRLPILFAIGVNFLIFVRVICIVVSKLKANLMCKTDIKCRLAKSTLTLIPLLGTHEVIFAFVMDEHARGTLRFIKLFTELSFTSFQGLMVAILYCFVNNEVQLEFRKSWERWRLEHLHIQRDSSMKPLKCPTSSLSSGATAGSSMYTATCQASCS

SMILES	Potency
Cc1nc(Nc2ccc3c(c2)OCCO3)c2nnn(Cc3ccccc3Cl)c2n1	3.55 µM (active)
Cc1nccn1-c1ccc(NC(=O)[C@H]2O[C@@H](n3cnc4c(N)ncnc43)[C@H](O)[C@@H]2O)cc1	inactive
COc1ccc(N2c3ccccc3CN(Cc3ccccc3)[C@@H](C)[C@H]2Cc2ccc(-c3ccccc3)cc2)cc1	inactive
CN(C)CCNC(=O)/C(=C/c1cccc([N+](=O)[O-])c1)NC(=O)c1ccccc1	inactive
Cc1ccccc1NC(=S)N(CCCN1CCOCC1)Cc1cccs1	inactive
COc1ccc(OC)c(C(O)c2ncc(-c3cccc(C(F)(F)F)c3)[nH]2)c1 (configuration not stated)	inactive
COc1ccc(C2CC(c3cccc(OC)c3)=NN2c2ccc(S(N)(=O)=O)cc2)cc1 (configuration not stated)	inactive
CC(OC(=O)c1cccnc1Cl)C(=O)NC1CCCCC1 (configuration not stated)	inactive
Cc1ccc(-c2cn3cc([N+](=O)[O-])ccc3n2)cc1	4.47 µM (active)
COC(=O)c1ccc2nc(-c3ccc(F)cc3)c(Cc3ccc(C)cc3)n2c1	inactive
CC1(C(=O)NCc2ccc3c(c2)OCO3)CCN1C(=O)Cc1cccs1 (configuration not stated)	inactive
COC(=O)CN(c1nc(C)c(Cl)c(OC)n1)S(=O)(=O)c1ccc(C)cc1	10 µM (active)
CC1(C(=O)Nc2cccnc2)Cc2c(-c3ccccc3)ccnc2O1 (configuration not stated)	inactive
CN1OC[C@@H]2CN(C(=O)c3cccc4ccccc34)[C@H](c3ccc(N4CCCCC4)cc3)C[C@@H]21	inactive
Cc1ccccc1N1CCN(S(=O)(=O)c2ccc3ccccc3c2)CC1	10 µM (active)
Cc1ccc(CN(N=Nc2nonc2N)c2nonc2N)c(C)c1	2.82 µM (active)
O=C(NCCC1CCCCN1S(=O)(=O)c1ccc(F)cc1)C(=O)NC1CC1 (configuration not stated)	inactive
Cc1cc(Cl)ccc1NC(=O)Cc1ccc(NC(=O)N2CCCCc3ccccc32)cc1	inactive
Cc1ccc(C(=O)NC(C)C(c2cccs2)N2CCOCC2)cc1C (configuration not stated)	inactive
O=C(Cc1cccs1)N/N=C/c1ccc(OCc2ccccc2)cc1	inactive
COCCOCCn1cnc2ccccc21	inactive
Cc1ccc(S(=O)(=O)N2C[C@]3(O)C[C@@H]4C(=O)N(c5ccccc5)C(=O)[C@@H]4C[C@]3(OC(=O)NC3CC3)C2)cc1	inactive
CC1=NN(C(=O)c2ccc(Br)cc2)C(O)(c2ccccc2)C1 (configuration not stated)	1.12 µM (active)
Nc1ncnc2c1ncn2[C@@H]1O[C@H](C(=O)N2CCCN(Cc3ccccc3F)CC2)[C@@H](O)[C@H]1O	inactive
CN1c2ccc([N+](=O)[O-])cc2C(C)(C)C12C=Cc1cc(C(=O)O)ccc1O2 (configuration not stated)	inactive
Cc1ccc(OCc2nnc(SC3CCc4ccccc4C3=O)n2C)cc1 (configuration not stated)	7.08 µM (active)

SMILES	Potency
Cc1nc(C(F)(F)F)ccc1C(=O)N1CCC1(C)C(=O)NS(=O)(=O)c1ccc(F)cc1F (configuration not stated)	inactive
O=C(NCc1cccnc1)c1cc(C2CCCCN2C(=O)CCc2ccccc2)on1 (configuration not stated)	inactive
CC(C)OC(=O)CC(=O)CC(O)c1cccc([N+](=O)[O-])c1 (configuration not stated)	inactive
CCOC(=O)[C@]12CCC=C1N(Cc1ccccc1)C(=O)[C@H](CC(=O)N1CCCC1)C2	inactive
CN(C)CCCn1c(SCCN2C(=O)c3ccccc3C2=O)nc2ccccc2c1=O	inactive
CCCCN(CC)CCCNC(=O)CS(=O)(=O)Cc1nc(-c2cccc(OC)c2)oc1C	inactive
O=C(CN1CCN(Cc2ccccc2)CC1)Nc1ccc(F)c(F)c1	inactive
O=C(O)c1cccc(NC(=S)N/N=C/c2c[nH]c3ccccc23)c1	inactive
COc1ccc(C(C)C)cc1-c1ccc2nncn2c1	inactive
Cc1ccc(NC(=O)Cc2ccc(NC(=O)N3CCCCc4ccccc43)cc2)cc1	7.94 µM (active)
CCc1nc(SCC(=O)Nc2ccccc2OC)n[nH]1	inactive
CCOC(=O)N1CCN(C(=O)C[C@@H]2C[C@@]3(C(=O)OC)CC(C)(C)CC=C3N(Cc3ccco3)C2=O)CC1	inactive
CCOC(=O)N1CCN(Cc2nc(Cc3cccc(C(F)(F)F)c3)no2)CC1	inactive
Cc1cccn2c(=O)c3cc(C(=O)NCC4CCCO4)c(=N)n(Cc4ccc(F)cc4)c3nc12 (configuration not stated)	inactive
CC(=O)Nc1cnc(-c2ccc(O)cc2C)cn1	inactive
CCOC1=C2[C@@H](CN(S(=O)(=O)c3ccc(C)cc3)[C@H]2c2ccccc2F)[C@H]2C(=O)N(Cc3ccccc3)C(=O)[C@H]2C1	inactive
Cc1cccc(C)c1NC(=O)CN1CCN(c2ccc(F)cc2)CC1	inactive
C=CCN1CCN(c2ccncc2S(=O)(=O)N2CCN(C)CC2)CC1	inactive
CCOC(=O)[C@]12CCC=C1N(Cc1ccco1)C(=O)[C@H](CC(=O)N1CCSCC1)C2	inactive
CC(C)CC1C(=O)N(Cc2cn(CC3CCCCC3)nn2)CCS(=O)(=O)N1Cc1ccc(-c2ccc(Cl)cc2)cc1 (configuration not stated)	inactive
CC1(C(=O)Nc2cccc(Oc3ccccc3)c2)CCN1Cc1ccccc1Cl (configuration not stated)	10 µM (active)
CC(=O)Nc1ccc(SCC(=O)NC(=O)c2ccc(Cl)cc2)cc1	inactive
C[C@H](NC(=O)OC(C)(C)C)c1nnc(SCC(=O)Nc2ccc(Br)cc2)o1	inactive
C#CC(C)(CC)NC(=O)Cn1nnc(-c2ccc(OCc3c(F)cccc3Cl)cc2)n1 (configuration not stated)	3.16 µM (active)
Nc1nonc1-n1nnc(C(=O)N/N=C/c2c[nH]c3ccccc23)c1-c1ccccc1	12.6 µM (active)
CSc1ccc(CCNC(=O)C2CCN(c3nnc(-n4cccc4)s3)CC2)cc1	inactive

SMILES	Potency
Cc1ccc(C)c(NC(=O)CN(C)C(=O)COc2ccc3ccccc3c2)c1	inactive
CCOc1cccc(C(=O)Nc2nnc(-c3cccs3)s2)c1	inactive
CCOC(=O)c1c(NC(=O)COC(=O)c2ccc(S(=O)(=O)C(F)F)cc2)sc(C(=O)N(C)C)c1C	inactive
Brc1ccc2nc(-c3ccccc3)c(Cc3ccccc3)n2c1	inactive
COc1ccc(C2OC(CCc3ccccc3)Cc3[nH]c(=S)[nH]c(=O)c32)cc1 (configuration not stated)	10 µM (active)
CC(=O)c1ccc(NC(=O)CCc2nc(-c3ccc(C)cc3)no2)cc1	inactive
CCCNC(=O)c1cc(C2CCCCN2S(=O)(=O)c2ccc(C#N)cc2)on1 (configuration not stated)	inactive
COc1ccc(CN2C(=O)C(CC(=O)NCCN3CCOCC3)CC(C(=O)N(C(C)C)C(C)C)=C2C)cc1 (configuration not stated)	inactive
CCOc1cc(/C=N/NC(=O)c2c(C)nc3ccc(Cl)cn23)ccc1O	inactive
COc1ccc2[nH]c(=O)c(CN(Cc3cccnc3)S(=O)(=O)c3ccccc3F)cc2c1	5.01 µM (active)
N#CC1(Nc2ccc3c4c(cccc24)CC3)CCCCC1	inactive
COc1cc2nnn(-c3ccncc3)c2cc1OC	inactive
CC(C)CCOc1ccc(C(=O)Nc2cc(S(=O)(=O)N3CCOCC3)ccc2N2CCOCC2)cc1	inactive
CNS(=O)(=O)c1cccc(C(=O)NCC2CCCCC2)c1	inactive
COc1cc(OC)c(C(=O)OCC(=O)N2CC(=O)Nc3ccccc32)cc1OC	inactive
O=C(NNC(=O)C1CCN(c2ncccn2)CC1)c1ccccc1	inactive
COc1ccccc1NC(=S)NC(=O)C(C)C	inactive
CCN(CC)C(=O)C1=C(C)N(Cc2ccc(OC)cc2)C(=O)C(CC(=O)NCc2ccco2)C1 (configuration not stated)	inactive
C/C(=N/NC(=S)Nc1ccccc1)c1ccc2c(c1)OCO2	3.16 µM (active)
O=C(NNC(=O)c1ccccc1O)c1ccccc1O	5.01 µM (active)
O=C(NCc1cccc(C(F)(F)F)c1)c1ccc2sc(COCCO)nc2c1	inactive
CN(C)c1nc(Nc2ccc(Cl)c(Cl)c2)nc(N(C)C)n1	inactive
COc1ccc(C(=O)O)cc1S(=O)(=O)NC1CCN(Cc2ccccc2)CC1	inactive
COCCNc1nc(Nc2ccccc2Cl)c2sc(-c3ccccc3)cc2n1	inactive
CC1(C(=O)NS(=O)(=O)C2CC2)CCCN(C(=O)CSc2ccccc2)C1 (configuration not stated)	inactive
O=C(Nc1cccc(C(=O)O)c1)/C(=C\c1ccccc1)NC(=O)c1ccc(Br)o1	inactive

SMILES	Potency
O=C(CCCN1C(=O)/C(=C/c2cccs2)SC1=S)Nc1ccc(O)cc1	5.01 µM (active)
Cc1ccc2sc(N(CCN(C)C)C(=O)/C=C/c3cccs3)nc2c1C	inactive
CCCC(=O)N1CCC1(C)C(=O)Nc1ccc(-n2cncn2)cc1 (configuration not stated)	inactive
COc1cccc(NC(=O)N2CCCC2C(=O)NC2CCCCC2)c1 (configuration not stated)	inactive
CCCC(=O)C1CCN(Cc2ccccc2)CC1	inactive
CCCC/C=C/c1cccc2nncn12	inactive
CCCNC(=O)C1(C)CCCN(Cc2cccc(C(F)(F)F)c2)C1 (configuration not stated)	inactive
CN(C)C1CN(Cc2cn(Cc3ccccc3)nn2)S(=O)(=O)C1 (configuration not stated)	inactive
Cn1c(=O)c2c(nc(SCC(=O)Nc3ccccc3N3CCCCC3)n2C)n(C)c1=O	inactive
CC1=C(C(=O)N(C)C)CC(CC(=O)NCCN2CCOCC2)C(=O)N1Cc1ccccc1 (configuration not stated)	inactive
CN1CCN(CCNC(=O)Nc2ccc([N+](=O)[O-])cc2)CC1	inactive
CC12c3ccccc3C(c3ccccc31)C1C(=O)N(Cc3cccnc3)C(=O)C12 (configuration not stated)	8.91 µM (active)
Cc1ccc(N(Cc2ccc(C(=O)Nc3ccccc3C(=O)NCc3ccco3)cc2)S(C)(=O)=O)cc1C	inactive
COc1ccc(NC(=O)C2COc3ccccc3O2)cc1 (configuration not stated)	inactive
CC1(C(=O)Nc2ccc3c(c2)OCCO3)CCN1C(=O)Cc1cc(F)ccc1F (configuration not stated)	inactive
OC[C@@H]1CN(Cc2ccncc2)C[C@H](n2cnc3c(N4CCN(c5ccccc5)CC4)ncnc32)O1	inactive
COC(=O)c1ccc(CN2C(=O)C(Cc3ccccc3)ON=C2c2ncccc2C)o1 (configuration not stated)	inactive
O=C(CSCc1ccc(Cl)cc1)N1CCN(Cc2ccc3c(c2)OCO3)CC1	10 µM (active)
CCc1cc(C(=O)N(CC)CC(=O)Nc2c(F)cccc2F)sc1C	inactive
COc1ccccc1NC(=O)CC(NCCN(C)C)C(=O)O (configuration not stated)	inactive
Cc1cccc(-c2nc(Nc3ccc(O)cc3)c3ccccc3n2)c1	2.82 µM (active)
CCOC(=O)C1CCCN(C(=O)c2cc(-c3cccs3)oc2C)CC1 (configuration not stated)	inactive
COc1ccc(C(C)(C)C)cc1NC(=O)CN(C)C1=NS(=O)(=O)c2ccccc21	inactive
CCOC(=O)c1[nH]ncc1CN1CCCC(C(=O)c2ccc(OC)cc2C)C1 (configuration not stated)	inactive
